Laboratory results taken from PubChem BioAssay (Tox21).
“And” between values parts separate entries of the source, which are not always exact repeats. Equal values may be shown once. Records with an inconclusive call do not appear. The source made the active and inactive calls. Calls come from the whole dose curve; as a rule, active = well fitted curve in the direction sought with a large enough effect in the repeat runs; inconclusive = weak or mixed curves; inactive = no such curve, though single readings can be large; an effect the other way counts as inactive or inconclusive.

Key:
[1] = Human pregnane X receptor (PXR) small molecule agonists, qHTS cell viability counter screen (AID 1346977); note: nearly all actives have a fitted effect of over 50% in size; note: potency is the fitted concentration of half-maximal effect
Procedure, shortened: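 Viability counter screen: CellTiter-Fluor signal in PXR-Luc HepG2 cells, 24hr compound exposure, 37C, 5% CO2.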

[2] = Caspase-3/7 induction in HepG2 cells by small molecules, qHTS assay (AID 1346978); note: nearly all actives have a fitted effect of over 15% in size; note: potency is the fitted concentration of half-maximal effect
Procedure, shortened: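 Wild-type HepG2 cells (2,000/well) were settled 5 h at 37 C, 5% CO2, then exposed to compounds in DMSO for 17 h. Caspase-3/7 activity was read by luminescence 30 min after adding Caspase-Glo 3/7 reagent at room temperature.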

[3] = Caspase-3/7 induction in CHO-K1 cells by small molecules, qHTS cell viability counter screen (AID 1346979); note: nearly all actives have a fitted effect of over 35% in size; note: potency is the fitted concentration of half-maximal effect
Procedure, shortened: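 Viability readout by fluorescence (CellTiter-Fluor) on wild-type CHO-K1 cells exposed for 16hr at 37C and 5% CO2 to compounds delivered in DMSO; reagent incubated 1hr before reading.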

[4] = Caspase-3/7 induction in CHO-K1 cells by small molecules, qHTS assay (AID 1346980); note: nearly all actives have a fitted effect of over 15% in size; note: potency is the fitted concentration of half-maximal effect
Procedure, shortened: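 Wild-type cells were seeded at 1,500 per well and settled 5 hr at 37 C, 5% CO2, then exposed to DMSO-dissolved compounds for 17 hr. Caspase-Glo 3/7 reagent was added, and luminescence was read after 30min at room temperature.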

[5] = Caspase-3/7 induction in HepG2 cells by small molecules, qHTS cell viability counter screen (AID 1346981); note: nearly all actives have a fitted effect of over 30% in size; note: potency is the fitted concentration of half-maximal effect; for activity change, negative = cytotoxicity: series mostly up to about 92 µM
Procedure, shortened: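 Fluorescence read-out of live-cell protease activity (CellTiter-Fluor) after 1 hr with reagent. This was measured in the same wells as the caspase-3/7 luminescence, on HepG2 cells exposed to DMSO-dissolved compounds for 16 hr at 37 C.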

[6] = biological target: Nuclear receptor subfamily 1 group I member 2 (Homo sapiens) (UniProt O75469); experiment: Human pregnane X receptor (PXR) small molecule agonists, qHTS assay (AID 1346982); note: nearly all actives have a fitted effect of over 35% in size; note: potency is the fitted concentration of half-maximal effect
Procedure, shortened: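 HepG2 PXR-Luc reporter line, 5% charcoal-stripped FBS; 5 hr pre-incubation, compound (DMSO) 24 hr at 37 C/5% CO2; ONE-Glo 30 min RT; luminescence read-out.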

[7] = biological target: Nuclear receptor subfamily 1 group I member 2 (Rattus norvegicus) (UniProt Q9R1A7); experiment: Rat pregnane X receptor (rPXR) activation by small molecules, qHTS assay (AID 1346983); conditions: rPXR luciferase reporter cells, One-Glo luminescence, 24 h; max activation: active compounds read high; note: nearly all actives have a fitted effect of over 20% in size; note: potency is the fitted concentration of half-maximal effect
Procedure, shortened: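 Cell-based rPXR luciferase reporter assay, 2,000 cells per well, rested 5hr at 37 C before compound addition in DMSO, then 24 hr at 37 C. One-Glo reagent was added and luminescence read after 30 min at room temperature.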

[8] = biological target: Nuclear receptor subfamily 1 group I member 2 (Homo sapiens) (UniProt O75469); experiment: CYP3A4 induction through human pregnane X receptor (PXR) by small molecules, qHTS assay (AID 1346984); note: nearly all actives have a fitted effect of over 40% in size
Procedure, shortened: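 HepG2-derived DPX-2 line carrying PXR plus a CYP3A4-promoter luciferase reporter; cells plated 5 hr, compound-exposed 24 hr at 37C. CYP3A4 activity probed with 3uM (final) Luciferin-IPA for 3hr, then luciferase read after One-Glo.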

[9] = biological target: Nuclear receptor subfamily 1 group I member 2 (Homo sapiens) (UniProt O75469); experiment: Human pregnane X receptor (PXR) activation by small molecules, qHTS assay (AID 1346985); note: nearly all actives have a fitted effect of over 40% in size; note: potency is the fitted concentration of half-maximal effect
Procedure, shortened: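 DPX-2 cells (HepG2 co-transfected with a PXR response element and a CYP3A4-promoter luciferase construct) were seeded at 2,000 per well, rested 5 hr at 37C, then exposed to DMSO-dissolved compounds for 24 hr. Activation was read as luciferase luminescence.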

[10] = biological target: Cytochrome P450 2D6 (Homo sapiens) (UniProt P10635); experiment: Cytochrome P450 Family 2 Subfamily D Member 6 (CYP2D6) small molecule antagonists: luciferase reporter qHTS assay (AID 1671196); note: nearly all actives have a fitted effect of over 50% in size; note: potency is the fitted concentration of half-maximal effect; for activity change, negative = inhibition: series mostly up to about 120 µM
Procedure, shortened: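 Luminogenic proluciferin substrate, CYP2D6 enzyme; 10 min RT preincubation with compound, NADPH regeneration system added, 1 h RT. Stop/detection reagent, 20 min RT, luminescence read (RLU). Signal proportional to CYP activity.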
% is set by controls: 0 for no effect and ±100 for the full control effect.

Sequence of Cytochrome P450 2D6 (Homo sapiens) (P10635 whole entry, looked up): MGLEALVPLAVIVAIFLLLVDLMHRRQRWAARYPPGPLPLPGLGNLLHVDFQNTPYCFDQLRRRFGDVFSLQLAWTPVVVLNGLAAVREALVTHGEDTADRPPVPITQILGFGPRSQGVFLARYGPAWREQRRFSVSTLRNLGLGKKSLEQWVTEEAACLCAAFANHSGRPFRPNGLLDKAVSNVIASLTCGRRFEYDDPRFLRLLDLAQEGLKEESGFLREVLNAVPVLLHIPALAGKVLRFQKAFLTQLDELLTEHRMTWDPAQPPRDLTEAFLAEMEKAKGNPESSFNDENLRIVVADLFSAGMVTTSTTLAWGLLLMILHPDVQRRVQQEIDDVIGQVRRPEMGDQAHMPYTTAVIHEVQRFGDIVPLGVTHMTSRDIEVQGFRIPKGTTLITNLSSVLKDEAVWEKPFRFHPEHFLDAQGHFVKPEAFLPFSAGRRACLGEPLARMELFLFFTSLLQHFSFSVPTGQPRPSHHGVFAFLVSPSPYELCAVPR
Sequence of Nuclear receptor subfamily 1 group I member 2 (Homo sapiens) (O75469 whole entry, looked up): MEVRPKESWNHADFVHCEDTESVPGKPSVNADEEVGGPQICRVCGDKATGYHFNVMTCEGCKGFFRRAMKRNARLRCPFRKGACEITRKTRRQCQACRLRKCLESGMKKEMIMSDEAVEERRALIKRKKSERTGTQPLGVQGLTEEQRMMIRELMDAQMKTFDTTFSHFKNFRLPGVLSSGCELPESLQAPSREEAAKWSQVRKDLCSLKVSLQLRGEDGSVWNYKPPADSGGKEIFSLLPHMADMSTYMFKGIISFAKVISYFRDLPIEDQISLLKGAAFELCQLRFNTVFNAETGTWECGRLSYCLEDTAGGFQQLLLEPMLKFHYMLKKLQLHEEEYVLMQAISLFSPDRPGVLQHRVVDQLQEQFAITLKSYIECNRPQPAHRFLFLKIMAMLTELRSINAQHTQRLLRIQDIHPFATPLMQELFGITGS
Sequence of Nuclear receptor subfamily 1 group I member 2 (Rattus norvegicus) (Q9R1A7 whole entry, looked up): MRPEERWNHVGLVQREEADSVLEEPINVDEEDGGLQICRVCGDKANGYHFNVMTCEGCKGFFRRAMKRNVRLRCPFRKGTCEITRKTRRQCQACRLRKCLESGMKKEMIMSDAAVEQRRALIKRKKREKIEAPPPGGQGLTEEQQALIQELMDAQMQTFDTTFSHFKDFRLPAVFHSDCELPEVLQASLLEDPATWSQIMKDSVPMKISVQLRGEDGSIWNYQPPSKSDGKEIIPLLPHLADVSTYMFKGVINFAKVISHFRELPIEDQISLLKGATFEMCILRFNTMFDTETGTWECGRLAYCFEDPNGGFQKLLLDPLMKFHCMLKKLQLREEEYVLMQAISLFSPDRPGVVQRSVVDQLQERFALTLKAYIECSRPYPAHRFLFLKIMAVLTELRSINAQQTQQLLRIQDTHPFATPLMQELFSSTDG

Nc1ncn([C@H]2C[C@H](O)[C@@H](CO)O2)c(=O)n1
inactive: Potency [1] | Potency [2] | Potency [3] | Potency [4] | Potency [5] | Potency [6] | max activation [7] 10.4% | Potency [8] | Potency [9] | Potency [10]

N=c1ccn2c(n1)O[C@H]1[C@H](O)[C@@H](CO)O[C@H]12
inactive: Potency [1] | Potency [2] | Potency [3] | Potency [4] | Potency [5] | Potency [6] | max activation [7] 4.22% | Potency [9] | Potency [10]

NCc1ccccc1Sc1ccccc1CO
inactive: Potency [1] | Potency [2] | Potency [3] | Potency [4] | Potency [5] | Potency [6] | max activation [7] -1.62% | Potency [8] | Potency [9]
active: Potency [10] 7.76 µM

C#CCN(C)CCCOc1ccc(Cl)cc1Cl
inactive: Potency [1] | Potency [2] | Potency [3] | Potency [4] | Potency [5] | max activation [7] -1.33% | Potency [9]
active: Potency [6] 29.8 µM | Potency [10] 1.55 µM

COc1ccnc(CS(=O)c2nc3ccc(OC(F)F)cc3[nH]2)c1OC (stereo unspecified)
inactive: Potency [1] | Potency [2] | Potency [3] | Potency [4] | Potency [5] | Potency [6] | max activation [7] 0.184%
active: Potency [10] 2.75 µM

Cc1cccc(C)c1OCC(=O)N[C@@H](Cc1ccccc1)[C@@H](O)C[C@H](Cc1ccccc1)NC(=O)[C@H](C(C)C)N1CCCNC1=O
inactive: Potency [2] | Potency [4]
active: Potency [1] 29.8 µM | Potency [3] 26.6 µM | Potency [5] 26.6 µM | Potency [6] 29.8 µM | Potency [7] 11.2 µM | Potency [9] 3.98 µM | Potency [10] 15.5 µM

COc1ccc(-c2nc3ccc(C4=NNC(=O)CC4C)cc3[nH]2)cc1 (stereo unspecified)
inactive: Potency [1] | Potency [2] | Potency [4] | Potency [5] | Potency [8] | Potency [10]
active: Potency [3] 23.7 µM | Potency [6] 13.3 µM | Potency [7] 22.4 µM

CCCCC/C=C\C/C=C\CCCCCCCC(=O)NC(C)c1ccccc1 (stereo unspecified)
inactive: Potency [1] | Potency [2] | Potency [4] | Potency [5]
active: Potency [3] 26.6 µM | Potency [6] 21.1 µM | Potency [10] 4.36 µM

CC(C)(O)c1ccc(CNC(=O)c2cccnc2Oc2ccc(F)cc2)cc1
inactive: Potency [1] | Potency [2] | Potency [3] | Potency [4] | Potency [5] | Potency [10]
active: Potency [6] 54.5 µM

Nc1cccc([N+](=O)[O-])c1
inactive: Potency [1] | Potency [2] | Potency [3] | Potency [4] | Potency [5] | Potency [6] | Potency [10]

C[N+](C)(C)CCOC(=O)CCC(=O)OCC[N+](C)(C)C
inactive: Potency [1] | Potency [2] | Potency [3] | Potency [4] | Potency [5] | Potency [6] | max activation [7] -0.297% | Potency [8] | Potency [9]

Cc1ncc(CO)c(C=O)c1O
inactive: Potency [1] | Potency [2] | Potency [3] | Potency [4] | Potency [5] | Potency [6] | max activation [7] -0.222% | Potency [8] | Potency [9] | Potency [10]

Cc1[nH]c(C)c(Cl)c(=O)c1Cl
inactive: activity change, negative = cytotoxicity [1] 6.66% [at 19 µM] | caspase activation [2] 0.0051% [at 19 µM] | activity change, negative = cytotoxicity [3] 1.93% [at 19 µM] | caspase-3/7 activation [4] -0.964% [at 19 µM] | activity change, negative = cytotoxicity [5] -0.581% [at 19 µM] | activation [6] -7.31% [at 19 µM] | max activation [7] -3.17% | Potency [8] | Potency [9] | activity change, negative = inhibition [10] -9.89% [at 23.6 µM]

CC1(c2ccccc2)OC(C(=O)O)=CC1=O (stereo unspecified)
inactive: Potency [1] | Potency [2] | Potency [3] | Potency [4] | Potency [5] | Potency [6] | max activation [7] -1.39% | Potency [8] | Potency [9]

CC1=CC=C(C(C)C)CC1
inactive: Potency [1] | Potency [2] | Potency [3] | Potency [4] | Potency [5] | Potency [6] | Potency [10]

O=C(NCC1CN(c2ccc(N3CCOCC3=O)cc2)C(=O)O1)c1ccc(Cl)s1 (stereo unspecified)
inactive: Potency [1] | Potency [2] | Potency [3] | Potency [4] | Potency [5] | Potency [6] | Potency [10]

C=CC(=O)OCCOCCOCCOCCOC(=O)C=C
inactive: Potency [6] | Potency [10]
active: Potency [1] 54 µM | Potency [2] 68 µM | Potency [3] 8.68 µM and 13.6 µM | Potency [4] 9.74 µM and 12.1 µM | Potency [5] 30.8 µM and 27.1 µM

CCO[Si](CCCCl)(OCC)OCC
active: Potency [10] 22.3 µM
inactive: Potency [1] | Potency [2] | Potency [3] | Potency [4] | Potency [5] | Potency [6]

C=CC1CC2C=CC1C2 (stereo unspecified)
inactive: Potency [1] | Potency [2] | Potency [3] | Potency [4] | Potency [5] | Potency [6] | Potency [10]

O=CC1CC=CCC1 (stereo unspecified)
active: Potency [10] 55.9 µM
inactive: Potency [1] | Potency [2] | Potency [3] | Potency [4] | Potency [5] | Potency [6]

Cc1ccccc1S(=O)(=O)O
inactive: Potency [1] | Potency [2] | Potency [3] | Potency [4] | Potency [5] | Potency [6] | Potency [10]

COc1cc2nc(Cl)nc(N)c2cc1OC
inactive: Potency [1] | Potency [2] | Potency [3] | Potency [4] | Potency [5] | Potency [6] | Potency [10]

Nc1ccc(N)c2c1C(=O)c1ccccc1C2=O
active: Potency [1] 9.69 µM | Potency [3] 24.3 µM | Potency [5] 21.7 µM | Potency [10] 35.6 µM
inactive: Potency [2] | Potency [4] | Potency [6]
